Experiment [1] is described as follows: NCI Yeast Anticancer Drug Screen. Data for the mec2-1 strain (AID 157). The conditions noted are these: S. cerevisiae mec2-1 strain, stronger effect = higher value. In short, it runs like this:
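Strain: mec2-1 (DNA repair/cell cycle alteration). Compound exposure, then growth measured; inhibition expressed relative to vehicle.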

Experiment [2] is described as follows: NCI Yeast Anticancer Drug Screen. Data for the sgs1 mgt1 strain (AID 161).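 Note: 0% = growth of cultures given vehicle only.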 The conditions noted are these: S. cerevisiae sgs1 mgt1 strain, stronger effect = higher value. In short, it runs like this: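 Inhibition of yeast growth, normalised to vehicle-treated controls, is reported for a strain bearing genetic alterations in DNA damage repair.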
A short description of experiment [3]: NCI Yeast Anticancer Drug Screen. Data for the cln2 rad14 strain (AID 165).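 Note: 0% = growth equal to vehicle treated cultures.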 The note with it: S. cerevisiae cln2 rad14 strain, stronger effect = higher value. The method, boiled down:
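Compounds are applied to the cln2 rad14 yeast strain, and growth is then compared with that of vehicle-treated cultures to give inhibition.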

Experiment [4] can be described thus: NCI Yeast Anticancer Drug Screen. Data for the bub3 strain (AID 167). The note with it: S. cerevisiae bub3 mutant strain, stronger effect = higher value. The method, boiled down:
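Whole-cell yeast assay. The mutant strain was incubated with compounds, and growth inhibition was determined by comparison with vehicle-treated cells.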

Experiment [5] is described as follows: NCI Yeast Anticancer Drug Screen. Data for the mlh1 rad18 strain (AID 175). The conditions noted are these: S. cerevisiae mlh1 rad18 strain growth inhibition, stronger effect = higher value. The method, boiled down: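 Read-out is yeast growth inhibition, calculated against vehicle-only controls. The compound was applied to a strain engineered with DNA damage repair alterations.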

The nature of experiment [6]: NCI Yeast Anticancer Drug Screen. Data for the rad50 strain (AID 155).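 Note: 0% = growth of vehicle-only cultures of the same strain.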 The note with it: S. cerevisiae rad50 strain growth inhibition, stronger effect = higher value. In short, it runs like this:
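Growth of the mutant yeast was measured after compound exposure and referenced to vehicle-treated cultures.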

Setting [7] is: at 5.0 µM (retest, dose inferred, filed as 0.5).
The mark [8] stands for this setting: at 50.0 µM (retest, dose inferred, filed as 5.0).

Values joined by “and” are separate entries in the source; they are usually repeats but may differ in a detail not shown here. Equal entries are not always repeated. This is part of a sample that, as a whole, favours compounds with a hit. Of some 79,000 tested, about 15% had one in any assay. The source holds several records for some structures; these can differ, active in one and inactive in another. Active and inactive are the calls of the source. Cut-off read from the data, not from the text of the source: active = growth inhibition above about 70%; inactive = the rest.

Regarding `CCC(=O)C(CCN1CCC2(CCCc3ccccc32)CC1)(c1ccccc1)c1ccccc1`, the growth inhibition was -5% (inactive) in experiment [1] (setting [7]); 93% (active) in experiment [1] (setting [8]); 94.2% (active) in experiment [1] (at 50.0 µM); 3% (inactive) in experiment [2] (setting [7]); 93% (active) in experiment [2] (setting [8]); 97.8% (active) in experiment [2] (at 50.0 µM). The growth inhibition in experiment [3] (setting [7]) was -11% (inactive); in experiment [3] (setting [8]), 87% (active); in experiment [3] (at 50.0 µM), 87.2% (active); in experiment [4] (setting [7]) it was -2% (inactive); in experiment [4] (setting [8]), 91% (active); in experiment [4] (at 50.0 µM), 94.2% (active). Besides, the results for the growth inhibition in experiment [5] (setting [7]), in experiment [5] (setting [8]) and in experiment [5] (at 50.0 µM) were 3% (inactive), 92% (active) and 97.3% (active), respectively.

As to `N=C(N)SCc1ccccc1`, the growth inhibition in experiment [6] (at 50.0 µM) was -2.55% (inactive) [middle of 5 runs]; in experiment [1] (at 50.0 µM), -2.2% (inactive) [middle of 5 runs]; in experiment [2] (at 50.0 µM), 7.55% (inactive) [middle of 5 runs]; in experiment [4] (at 50.0 µM) it was -5.6% (inactive) [middle of 5 runs].

In the case of `CN[C@H]1C[C@@H]2O[C@@](C)([C@H]1OC)n1c3ccccc3c3c4c(c5c6ccccc6n2c5c31)C(=O)NC4`, the growth inhibition was 99% (active) in experiment [6] (setting [7]); 99% (active) in experiment [6] (setting [8]); 92.3% (active) in experiment [6] (at 50.0 µM); 97% (active) in experiment [2] (setting [7]); 99% (active) in experiment [2] (setting [8]); 90.6% (active) in experiment [2] (at 50.0 µM). The growth inhibition was 96% (active) in experiment [3] (setting [7]); 99% (active) in experiment [3] (setting [8]); 91.5% (active) in experiment [3] (at 50.0 µM); 98% (active) in experiment [4] (setting [7]); 98% (active) in experiment [4] (setting [8]); 91.8% (active) in experiment [4] (at 50.0 µM). The growth inhibition in experiment [5] (setting [7]) is 98% (active); in experiment [5] (setting [8]) it was 99% (active); in experiment [5] (at 50.0 µM), 91.8% (active).

As for `NC(CS)C(=O)O` (stereo unspecified), the growth inhibition in experiment [6] (at 50.0 µM) is -4.8% (inactive) and 31.9% (inactive) and -26% (inactive); in experiment [1] (at 50.0 µM), -7.5% (inactive) and -9.05% (inactive) and -3.1% (inactive); in experiment [2] (at 50.0 µM), -7.95% (inactive) and 28.4% (inactive) and -35.2% (inactive); in experiment [3] (at 50.0 µM) it was -0.4% (inactive) and 7.6% (inactive) and -1.55% (inactive); in experiment [4] (at 50.0 µM), -17.2% (inactive) and 25.6% (inactive) and -38.2% (inactive); in experiment [5] (at 50.0 µM), -8.1% (inactive) and 13.2% (inactive) and 1.75% (inactive).

Regarding `CC12CCC(O)CC1CCC1C2CCC2(C)C(C(=O)CC(O)C(F)(F)F)CCC12` (stereo unspecified), the growth inhibition in experiment [6] (setting [7]) was 4% (inactive); in experiment [6] (setting [8]) it was 62% (inactive); in experiment [6] (at 50.0 µM), 84.5% (active); in experiment [1] (setting [7]) it was 8% (inactive); in experiment [1] (setting [8]), 43% (inactive); in experiment [1] (at 50.0 µM) it was 65.8% (inactive). In addition, the growth inhibition was -9% (inactive) in experiment [2] (setting [7]); 62% (inactive) in experiment [2] (setting [8]); 67.5% (inactive) in experiment [2] (at 50.0 µM); -7% (inactive) in experiment [3] (setting [7]); 66% (inactive) in experiment [3] (setting [8]); 71.2% (active) in experiment [3] (at 50.0 µM). Also, the growth inhibition in experiment [4] (setting [7]) was -15% (inactive); in experiment [4] (setting [8]), 57% (inactive); in experiment [4] (at 50.0 µM), 84% (active); in experiment [5] (setting [7]), 0% (inactive); in experiment [5] (setting [8]) it was 63% (inactive); in experiment [5] (at 50.0 µM) it was 85.7% (active).

For the molecule `C/C=C(\C)C(=O)OC1C(C)=C2C(C1OC(=O)CCCCC)C(C)(OC(C)=O)CC(OC(=O)CCC)C1(O)C2OC(=O)C1(C)O` (stereo unspecified), the growth inhibition in experiment [6] (setting [7]) was 26% (inactive); in experiment [6] (setting [8]) it was 85% (active); in experiment [6] (at 50.0 µM), 77.6% (active); in experiment [1] (setting [7]) it was 15% (inactive); in experiment [1] (setting [8]), 86% (active); in experiment [1] (at 50.0 µM), 83.5% (active). The growth inhibition is 20% (inactive) in experiment [2] (setting [7]); 91% (active) in experiment [2] (setting [8]); 74.8% (active) in experiment [2] (at 50.0 µM); 34% (inactive) in experiment [3] (setting [7]); 95% (active) in experiment [3] (setting [8]); 82.6% (active) in experiment [3] (at 50.0 µM). The growth inhibition was 34% (inactive) in experiment [5] (setting [7]), 87% (active) in experiment [5] (setting [8]) and 67.6% (inactive) in experiment [5] (at 50.0 µM).

Take `NN1CCCC1C(=O)O` (stereo unspecified): the growth inhibition in experiment [6] (setting [7]) is -1% (inactive); in experiment [6] (setting [8]) it was 2% (inactive); in experiment [6] (at 50.0 µM), 23.1% (inactive); in experiment [1] (setting [7]), -2% (inactive); in experiment [1] (setting [8]) it was -1% (inactive); in experiment [1] (at 50.0 µM) it was 53.1% (inactive). The growth inhibition is 0% (inactive) in experiment [2] (setting [7]); 0% (inactive) in experiment [2] (setting [8]); 28.2% (inactive) in experiment [2] (at 50.0 µM); 3% (inactive) in experiment [3] (setting [7]); -2% (inactive) in experiment [3] (setting [8]); 76.2% (active) in experiment [3] (at 50.0 µM). The figures for the growth inhibition in experiment [5] (setting [7]), in experiment [5] (setting [8]) and in experiment [5] (at 50.0 µM) were -1% (inactive), 2% (inactive) and 65.6% (inactive), respectively.

With `CC(C)C1(NC(=O)C2C=C3c4cccc5[nH]cc(c45)CC3N(C)C2)OC2(O)C3CCCN3C(=O)C(Cc3ccccc3)N2C1=O` (stereo unspecified), the growth inhibition is 0% (inactive) in experiment [6] (setting [7]); 94% (active) in experiment [6] (setting [8]); 96.2% (active) in experiment [6] (at 50.0 µM); -47% (inactive) in experiment [1] (setting [7]); 92% (active) in experiment [1] (setting [8]); 97.1% (active) in experiment [1] (at 50.0 µM). For the same molecule, the growth inhibition in experiment [2] (setting [7]) is -2% (inactive); in experiment [2] (setting [8]), 89% (active); in experiment [2] (at 50.0 µM), 98.2% (active); in experiment [3] (setting [7]) it was -8% (inactive); in experiment [3] (setting [8]), 95% (active); in experiment [3] (at 50.0 µM), 94.5% (active). Moreover, the growth inhibition in experiment [5] (setting [7]) is -2% (inactive); in experiment [5] (setting [8]) it was 97% (active); in experiment [5] (at 50.0 µM), 97% (active).

For the molecule `C/C(=N\N)C(CN1CCCCC1)C(c1ccccc1)c1c(O)c2ccccc2oc1=O` (stereo unspecified), the growth inhibition in experiment [6] (setting [7]) is 3% (inactive); in experiment [6] (setting [8]), 3% (inactive); in experiment [6] (at 50.0 µM), 79.8% (active); in experiment [1] (setting [7]), 1% (inactive); in experiment [1] (setting [8]) it was 1% (inactive); in experiment [1] (at 50.0 µM) it was 63.8% (inactive). Also, the growth inhibition is 3% (inactive) in experiment [2] (setting [7]); 3% (inactive) in experiment [2] (setting [8]); 81.7% (active) in experiment [2] (at 50.0 µM); 4% (inactive) in experiment [3] (setting [7]); 4% (inactive) in experiment [3] (setting [8]); 74% (active) in experiment [3] (at 50.0 µM). In addition, the growth inhibition in experiment [5] (setting [7]) was 8% (inactive); in experiment [5] (setting [8]), 8% (inactive); in experiment [5] (at 50.0 µM), 80% (active).

For `C[C@H]1CCC/C=C/[C@@H]2C[C@H](O)C[C@H]2[C@H](O)/C=C/C(=O)O1`, the growth inhibition is 5% (inactive) and 15% (inactive) in experiment [6] (setting [7]); 98% (active) and 99% (active) in experiment [6] (setting [8]); 10% (inactive) and 26% (inactive) in experiment [1] (setting [7]); 99% (active) and 100% (active) in experiment [1] (setting [8]); 13% (inactive) and 21% (inactive) in experiment [2] (setting [7]); 99% (active) in experiment [2] (setting [8]). Also, the growth inhibition was 90.3% (active) and 5.45% (inactive) and 90.8% (active) in experiment [2] (at 50.0 µM); 7% (inactive) and 27% (inactive) in experiment [3] (setting [7]); 99% (active) in experiment [3] (setting [8]); 4% (inactive) and 31% (inactive) in experiment [4] (setting [7]); 97% (active) and 98% (active) in experiment [4] (setting [8]); 90.8% (active) and 1.65% (inactive) and 90.9% (active) in experiment [4] (at 50.0 µM). Besides, the growth inhibition in experiment [5] (setting [7]) was 17% (inactive) and 42% (inactive); in experiment [5] (setting [8]), 99% (active); in experiment [5] (at 50.0 µM) it was 90.8% (active) and 13.7% (inactive) and 39% (inactive).

Take `O=c1[nH]cc(Cn2cnc3ncccc3c2=O)c(=O)[nH]1`: the growth inhibition in experiment [6] (setting [7]) is -5% (inactive); in experiment [6] (setting [8]), -4% (inactive); in experiment [6] (at 50.0 µM), 6.4% (inactive); in experiment [1] (setting [7]), -5% (inactive); in experiment [1] (setting [8]), -5% (inactive); in experiment [1] (at 50.0 µM) it was 7.55% (inactive). Besides, the growth inhibition in experiment [2] (setting [7]) is -3% (inactive); in experiment [2] (setting [8]), -1% (inactive); in experiment [2] (at 50.0 µM), -2.1% (inactive); in experiment [3] (setting [7]) it was -3% (inactive); in experiment [3] (setting [8]), -11% (inactive); in experiment [3] (at 50.0 µM), 40.5% (inactive). In addition, the growth inhibition in experiment [4] (setting [7]) was -4% (inactive); in experiment [4] (setting [8]), -2% (inactive); in experiment [4] (at 50.0 µM), -18.2% (inactive); in experiment [5] (setting [7]), -8% (inactive); in experiment [5] (setting [8]), -5% (inactive); in experiment [5] (at 50.0 µM), -16.5% (inactive).

The record behind these values is PubChem BioAssay (NCI).
